Compound activity (PubChem BioAssay)
GLP1R inv ag – acts as inverse agonist at human GLP-1 receptor; P43220; HEK293 GLP-1R CRE-luciferase, luminescence, 24 h; GLP-1R form is constitutively active; Potency, µM (top dose mostly 38.3 µM), most hits filed as inhibitors; 410,000 tested, 1.6% active; note: nearly all actives have a fitted effect of over 55% in size
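Constitutively active GLP-1R drives a cAMP-responsive luciferase in stably transfected HEK293 cells; test compounds are added after overnight (12 h) attachment and left 24 hr, and signal loss in luminescence marks inhibition.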
HEK293 tox – cytotoxicity counter-screen for GLP-1 receptor inverse agonists; Potency, µM (series often up to 38.3 µM), most hits filed as inhibitors; 410,000 tested, 0.13% active; AID 624418; HEK293 cAMP-luciferase reporter cells, luminescence, 24 h;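 note: loss of luciferase light is scored as toxicity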
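Step one: seed cells (200 cells/uL, DMEM with 10% Nu serum, 1% pen-strep). Step two: 12-hour incubation at 37 deg C. Step three: pin 23 nL compound, incubate 24 hr. Step four: add luciferase reagent, read luminescence 12 min later.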
D3 ag – D3 dopamine receptor (human) agonism; AID 652048; 410,000 tested, 0.58% active; P35462; D3R DiscoveRx beta-arrestin cells, luminescence, 90 min; max activation, %; in the data active = max activation above about 30%
Target sequence (P35462 whole entry, looked up): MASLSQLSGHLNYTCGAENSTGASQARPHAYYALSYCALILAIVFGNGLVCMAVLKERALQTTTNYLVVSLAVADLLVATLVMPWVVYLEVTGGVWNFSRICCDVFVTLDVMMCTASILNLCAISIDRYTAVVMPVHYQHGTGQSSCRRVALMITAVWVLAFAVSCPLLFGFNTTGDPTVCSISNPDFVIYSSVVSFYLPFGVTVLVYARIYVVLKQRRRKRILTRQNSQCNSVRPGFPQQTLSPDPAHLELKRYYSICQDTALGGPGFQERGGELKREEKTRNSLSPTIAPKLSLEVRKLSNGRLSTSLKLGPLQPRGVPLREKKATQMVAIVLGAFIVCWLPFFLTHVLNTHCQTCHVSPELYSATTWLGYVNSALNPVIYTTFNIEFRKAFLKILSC
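Agonist mode: compounds and dopamine controls were applied to plated cells for 90 min at 37 degrees C after an overnight attachment at 1500 cells/well. Luminescent read-out followed 30 - 60 minutes at room temperature with DiscoveRx detection reagent.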
ClpP mod – qHTS Assay for Activators of ClpP | ATP-dependent Clp protease proteolytic subunit (Bacillus subtilis (strain 168)), P80244 | purified B. subtilis ClpP, FRET peptide cleavage, 20 min | Potency, µM (doses to about 57.5 µM) | 340,000 tested, 1.9% active; active = well fitted falling curve with a large enough effect; inconclusive = small, poorly fitted or top-dose-only effect; inactive = no such curve, though single readings can be large or run the other way; note: the source files actives as falling curves though it sought activators and does not explain the sign; nearly all actives have a fitted effect of over 65% in size
Target sequence (P80244 whole entry, looked up): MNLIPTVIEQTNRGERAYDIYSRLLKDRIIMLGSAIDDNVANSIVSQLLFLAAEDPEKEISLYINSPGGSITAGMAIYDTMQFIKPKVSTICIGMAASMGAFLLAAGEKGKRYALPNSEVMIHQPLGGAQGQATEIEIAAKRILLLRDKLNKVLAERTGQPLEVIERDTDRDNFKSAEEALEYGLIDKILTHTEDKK
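Buffer: 100 mM Tris/HCl pH8, 100 mM KCl, 0.05% low protease BSA, 2.5% glycerol, 0.01% Tween-20. ClpP 10 microg/mL final; 20 min RT; delta FRET normalized to ADEP and DMSO controls.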
D3 antag – blocks the human D3 dopamine receptor. P35462. 360,000 tested, 2.5% active. D3R cells, DiscoveRx beta-arrestin luminescence, antagonist mode; stronger effect = lower value. max response, negative = inhibition, %; in the data active = max response below about -50%; inconclusive = no clear call, values can overlap the other calls
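Cells expressing the human receptor were seeded at 1500 cells/well, incubated overnight at 37 degrees C in 5% CO2, then exposed to library compounds with dopamine controls for 90 minutes at 37 degrees C before luminescent detection.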
GLP-1R agonist – activates the human GLP-1 receptor | HEK293 GLP-1R CRE-luciferase, luminescence, 4-6 h; cells express a hypersensitive GLP-1R form | Potency, µM (top dose mostly 45.6 µM), usual class: activators | 380,000 tested, 0.007% active | AID 624172
Each line names hits and unclear results; the compound was inactive in the other large screens. This is a sample that favours compounds with a hit; in the whole collection about 5.7% have one here. Unless noted, calls come from the whole dose curve; as a rule, active = well fitted curve in the direction sought with a large enough effect; inconclusive = small, poorly fitted or top-dose-only effect, or another doubt; inactive = no such curve, though single readings can be large; an effect the other way counts as inactive or inconclusive.

COc1cc(CN2CCC(C(=O)NC(c3ccc(F)cc3)c3ncccc3C)CC2)cc(OC)c1 (stereo unspecified)	GLP1R inv ag inconclusive
CSc1nc(Nc2ccc(C)cc2)c(C#N)c(-c2ccccc2)n1	none (no result: D3 antag, GLP-1R agonist)
O=C(Nc1ccc(C(=O)N2CCN(c3ccccc3F)CC2)cc1)c1nsc2ccccc12	GLP1R inv ag inconclusive (no result: D3 antag, GLP-1R agonist)
CCn1c(N2CCN(S(=O)(=O)c3ccc(OC)cc3)CC2)nc2ccccc21	GLP1R inv ag inconclusive, D3 ag 36 (no result: ClpP mod)
Cc1ccc(S(=O)(=O)N2CCN(C(=O)c3ccc(N4CCCC4)c([N+](=O)[O-])c3)CC2)cc1	none
Cc1ccc(CNC(=O)c2cnn3c(C)c(Cc4c(F)cccc4Cl)c(C)nc23)cc1	ClpP mod inconclusive (no result: D3 antag, GLP-1R agonist)
Cc1ccc(C(c2nnnn2Cc2cccs2)N2CCN(C(=O)c3ccco3)CC2)cc1 (stereo unspecified)	GLP1R inv ag inconclusive, D3 antag -51.7
O=C(Oc1cccc(C(=S)N2CCOCC2)c1)c1ccc([N+](=O)[O-])cc1[N+](=O)[O-]	D3 antag -51
CC(=O)NC(=O)COC(=O)/C=C/c1c(C)nn(Cc2c(Cl)cccc2Cl)c1Cl	D3 antag -56
Clc1cc(Br)ccc1OCCOCCN1CCCC1	GLP1R inv ag inconclusive, D3 antag -81.1
CCCCCn1c(CN2CCN(c3ccc(OC)cc3)CC2)nc2c1c(=O)[nH]c(=O)n2C	none (no result: D3 antag)
COCCNC(=S)N1CCC(C(=O)c2ccc(Cl)cc2)CC1	GLP1R inv ag inconclusive
COc1ccc(Cl)cc1S(=O)(=O)NC(C)C(=O)NCCN1CCOCC1 (stereo unspecified)	none (no result: ClpP mod)
Cc1cc2n(n1)C(c1ccc(O)cc1)Nc1ccccc1-2 (stereo unspecified)	ClpP mod 28µM
CCOC(=O)c1cc2c(=O)n3cccc(C)c3nc2n(CC2CCCO2)c1=NC(C)=O (stereo unspecified)	ClpP mod 1.3µM
COc1cc(/C=C2\SC(=O)N(CC(=O)Nc3cccc(C)c3)C2=O)cc([N+](=O)[O-])c1O	D3 ag 38 (no result: ClpP mod)
O=C(CNc1cccc(S(=O)(=O)N2CCCCCC2)c1)Nc1cccc([N+](=O)[O-])c1	GLP1R inv ag 7.1µM, HEK293 tox inconclusive
Cc1cc(N2CCN(C)CC2)nc2ccc(NC(=O)CCC(=O)NCCC3=CCCCC3)cc12	ClpP mod inconclusive, D3 antag -53.2
Cc1ccccc1-n1nc2c(c1NC(=O)C1CC1)CS(=O)(=O)C2	none
Cc1cccc(-c2nc(Cn3c(SCc4cc(C)ccc4C)nc4ccncc43)c(C)o2)c1	none (no result: D3 antag, GLP-1R agonist)
CC(NC(=O)NC12CC3CC(CC(C3)C1)C2)c1ccc2c(c1)OCO2 (stereo unspecified)	GLP1R inv ag 11µM (no result: ClpP mod)
COc1ccc(OC)c(CN2CCN(Cc3cccc4ccccc34)CC2)c1	GLP1R inv ag inconclusive, D3 antag -54.5
COc1ccc(S(=O)(=O)N(C(C)=O)c2ccc3oc(=O)sc3c2)cc1	D3 antag -58.6
COc1ccc(OC)c2c(C)ccnc12	none (no result: GLP1R inv ag, HEK293 tox, D3 ag, D3 antag, GLP-1R agonist)
O=C(NCc1ccccc1)c1ccc(N2CCC3(CC2)CC(c2ccc(Cl)cc2)=NO3)c([N+](=O)[O-])c1	D3 antag -63
Clc1ccc(CCNC(c2nnc(-c3ccccc3)o2)c2ccccc2Cl)cc1 (stereo unspecified)	GLP1R inv ag inconclusive (no result: D3 antag, GLP-1R agonist)
CC(C)(C)c1cc(Cl)ccc1OCCOCCN1CCCC1	GLP1R inv ag inconclusive, HEK293 tox inconclusive (no result: ClpP mod)
Cc1ccccc1NC(=O)c1c(C)oc2ccc(O)c(CN3CCCC3)c12	GLP1R inv ag inconclusive (no result: D3 antag, GLP-1R agonist)
CC(=O)N1CCc2cc(S(=O)(=O)CCC(=O)O)ccc21	ClpP mod 32µM
CCn1c(C)c(C)c2cc(C(=O)NCCN3CCCCCC3)ccc21	GLP1R inv ag inconclusive, D3 antag -81
CCCCC(=O)Nc1nc(-c2ccc(S(=O)(=O)N3CCOCC3)cc2)cs1	ClpP mod 28.2µM
COc1cccc(C2=CC(c3ccccc3O)NC(C)(C)N2)c1 (stereo unspecified)	none (no result: GLP1R inv ag, HEK293 tox, D3 ag, D3 antag, GLP-1R agonist)
O=C(NCc1ccccc1F)C1CCN(Cc2cc3ccccc3n2Cc2cccc(Cl)c2)CC1	GLP1R inv ag inconclusive (no result: D3 antag, GLP-1R agonist)
CCC/C(=N\NC(=O)c1ccc(CSc2nncn2C)cc1)c1ccccc1	none
COc1ccccc1C(c1nnnn1CCc1ccccc1)N1CCN(c2ccccc2)CC1 (stereo unspecified)	none
CCCN1C2CCCC1CC(NC(=O)c1cccc([N+](=O)[O-])c1)C2 (stereo unspecified)	ClpP mod 28µM
CCn1cc2nc(SCc3cccc(OC)c3)n(Cc3ccc(Cl)cc3)c(=O)c2n1	GLP1R inv ag inconclusive (no result: D3 antag)
Cc1cc(=O)oc2cc(OCC(=O)NCc3ccco3)ccc12	ClpP mod 28.2µM
CNCc1c(OCc2ccc(F)cc2)ccc2ccccc12	GLP1R inv ag inconclusive, D3 antag -61 (no result: ClpP mod)
CCOC(=O)c1c(NC(=O)CSc2cn(CCNC(=O)c3ccccc3F)c3ccccc23)sc2c1CCCC2	none (no result: D3 antag)
Cc1ccc(C(NC(=O)/C=C\c2ccc3c(c2)OCO3)C(=O)Nc2ccc3c(c2)OCO3)cc1 (stereo unspecified)	D3 antag -88.4
Cc1nc2c(C(=O)NCCc3ccc(Cl)cc3)cnn2c(C)c1Cc1c(F)cccc1Cl	none (no result: D3 antag, GLP-1R agonist)
C[C@H](c1ccccc1)N1C[C@H](COCc2ccccc2)Oc2cc(N3CC[C@H](O)C3)ccc2S1(=O)=O	GLP1R inv ag 10µM
O=C(c1ccccc1)c1cc([N+](=O)[O-])ccc1N1CCOCC1	GLP1R inv ag inconclusive, HEK293 tox 11µM, D3 antag inconclusive, GLP-1R agonist inconclusive
COc1ccc(/C(C)=N/NC(=O)Cn2nc([N+](=O)[O-])cc2C)cc1	HEK293 tox inconclusive, D3 ag 51.1 (no result: ClpP mod)
Cc1ccccc1NC(=O)c1cc2c(-c3ccccc3)nn(-c3ccccc3)c2s1	ClpP mod inconclusive (no result: D3 antag)
CSc1nc2nccc(-c3ccc4c(c3)OCO4)n2n1	none (no result: ClpP mod)
O=C(CNC(=S)N(CCCN1CCOCC1)Cc1cccs1)NCc1ccccc1Cl	D3 antag -58.5
Cc1ccc(CO/N=C/C2=C(Cl)c3ccccc3CC2)cc1	none
COc1ccc(S(=O)(=O)N2CCN(C(=O)c3cc(-c4ccc(Br)cc4)n[nH]3)CC2)cc1OC	GLP1R inv ag inconclusive
CSc1ccccc1N=CC1=C(O)CC(C)(C)CC1=O	HEK293 tox inconclusive, D3 antag inconclusive
Cc1cccc(NC(=O)c2ccc(Cl)c(S(=O)(=O)N3CCc4ccccc43)c2)n1	GLP1R inv ag 11.2µM
CCCCNC(=O)CSc1nc2ccccc2nc1Cc1ccc(Cl)cc1	none (no result: D3 antag, GLP-1R agonist)
COCn1c(-c2cccc(Br)c2)nc2ccccc21	GLP1R inv ag inconclusive, ClpP mod inconclusive
Cc1c(C(=O)N(C)C2CCCCC2)sc2ncnc(N3CCN(c4ccccc4)CC3)c12	GLP1R inv ag inconclusive
O=C(Nc1ccc(F)cc1F)c1cc2n(n1)C(C(F)(F)F)C1CCCCC1N2 (stereo unspecified)	GLP1R inv ag inconclusive, ClpP mod 28µM, D3 antag inconclusive
CCOCCc1nnc(NC(=O)Cc2c(F)cccc2Cl)s1	D3 ag 35
